Where “and” joins values, the source holds several entries; their conditions need not be identical. Identical values can stand only once. Inconclusive results are not listed. Calls of active or inactive are those of the source. The call rests on the fitted dose curve; in most records, active means well fitted curve in the direction sought with a large enough effect; inconclusive means small, poorly fitted or top-dose-only effect, or another doubt; inactive means no such curve, though single readings can be large; an effect the other way counts as inactive or inconclusive.
Each compound was assayed against Rap guanine nucleotide exchange factor 3 (Homo sapiens) (UniProt O95398) (assay: Confirmatory qHTS for antagonist of cAMP-regulated guanine nucleotide exchange factor 3 (EPAC1) (AID 1645880;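 further: plate controls were DMSO only for no effect and full effect of the ATA control for full effect; nearly all actives have a fitted effect of over 55% in size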)). Conditions: EPAC1 Rap1B-BODIPY-GDP exchange, fluorescence; series mostly up to 115 µM; activity, negative = inhibition: at the top concentration.
In short: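 Released BODIPY-GDP fluoresces less than Rap1-bound BODIPY-GDP; the signal is followed at 480/540 nm at 5-min intervals over 30 min, after 5 min at room temperature. Reactions contain 100 nM EPAC1, 250 nM RAP1B-BODIPY-GDP and 50 uM GDP; results are normalized to ATA and DMSO.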

Rap guanine nucleotide exchange factor 3 (Homo sapiens), sequence (O95398 whole entry, looked up): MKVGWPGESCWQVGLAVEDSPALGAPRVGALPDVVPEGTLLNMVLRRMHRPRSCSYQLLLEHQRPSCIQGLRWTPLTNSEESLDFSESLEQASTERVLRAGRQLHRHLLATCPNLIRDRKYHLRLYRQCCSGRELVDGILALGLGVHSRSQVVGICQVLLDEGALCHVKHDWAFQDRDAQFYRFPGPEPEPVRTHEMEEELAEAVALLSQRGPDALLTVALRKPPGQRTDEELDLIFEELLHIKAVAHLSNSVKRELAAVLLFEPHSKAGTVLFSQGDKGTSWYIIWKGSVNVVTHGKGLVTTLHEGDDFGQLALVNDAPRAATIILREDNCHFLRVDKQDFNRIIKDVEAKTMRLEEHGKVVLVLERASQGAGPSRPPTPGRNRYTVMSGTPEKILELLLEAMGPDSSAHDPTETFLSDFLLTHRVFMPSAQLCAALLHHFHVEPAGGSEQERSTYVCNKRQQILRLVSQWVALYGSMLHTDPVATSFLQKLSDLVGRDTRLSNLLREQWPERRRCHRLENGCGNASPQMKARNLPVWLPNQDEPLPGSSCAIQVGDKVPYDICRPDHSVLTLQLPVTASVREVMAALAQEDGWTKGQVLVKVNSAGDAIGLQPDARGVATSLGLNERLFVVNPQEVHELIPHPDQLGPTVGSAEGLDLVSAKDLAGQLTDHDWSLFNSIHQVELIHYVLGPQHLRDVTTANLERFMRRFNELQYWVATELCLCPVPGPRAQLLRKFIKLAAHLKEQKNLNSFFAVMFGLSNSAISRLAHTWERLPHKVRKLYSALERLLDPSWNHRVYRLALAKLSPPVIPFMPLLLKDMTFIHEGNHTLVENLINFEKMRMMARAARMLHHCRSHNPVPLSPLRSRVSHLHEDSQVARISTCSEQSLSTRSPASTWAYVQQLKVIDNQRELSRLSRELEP

| Compound | activity, negative = inhibition | outcome |
| --- | --- | --- |
| Cc1cccc(C)c1NC(=O)C(C)N (stereo not drawn) | -9.21% (inactive) | – |
| CCCCOCCOCCOCc1cc2c(cc1CCC)OCO2 | -21.1% [at 203 µM] (inactive) | – |
| COc1cc(Cc2cnc(N)nc2N)cc(OC)c1OC | -11.9% (inactive) | – |
| Cc1nc2sccn2c(=O)c1CCN1CCC(=C(c2ccc(F)cc2)c2ccc(F)cc2)CC1 | -18.3% (inactive) | – |
| CCOC(=O)C1=C(C)NC(C)=C(C(=O)OC)C1c1cccc([N+](=O)[O-])c1 (stereo not drawn) | -23.3% (inactive) | – |
| CCn1ccnc1CC1COc2ccccc2O1 (stereo not drawn) | – | inactive |
| CC(=O)[C@]1(O)Cc2c(O)c3c(c(O)c2[C@@H](O[C@H]2C[C@H](N)[C@H](O)[C@H](C)O2)C1)C(=O)c1ccccc1C3=O | – | inactive |

These compounds were tested against Rap guanine nucleotide exchange factor 3 (Homo sapiens) (UniProt O95398) (assay: Confirmatory qHTS for agonist of cAMP-regulated guanine nucleotide exchange factor 3 (EPAC1) (AID 1645881; further: nearly all actives have a fitted effect of over 75% in size; further: potency means the concentration at half of the fitted maximal effect;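 on activation: EPAC1 catalysed release of BODIPY-GDP from Rap1B seen as fluorescence loss; 100% = effect of cAMP agonist control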)). Conditions: EPAC1 Rap1B BODIPY-GDP exchange fluorescence; series mostly up to 154 µM; activation: at the top concentration.

| Compound | activation | Potency |
| --- | --- | --- |
| Cc1cccc(C)c1NC(=O)C(C)N (stereo not drawn) | -5.24% (inactive) | – |
| COc1cc2c(cc1OC)-c1cc(=Nc3c(C)cc(C)cc3C)n(C)c(=O)n1CC2 | -3.32% (inactive) | – |
| CCCCOCCOCCOCc1cc2c(cc1CCC)OCO2 | -16.7% [at 271 µM, 100% = cAMP control response] (inactive) | – |
| COc1cc(Cc2cnc(N)nc2N)cc(OC)c1OC | 7.39% (inactive) | – |
| O=C1NCN(c2ccccc2)C12CCN(CCCC(c1ccc(F)cc1)c1ccc(F)cc1)CC2 | -11.8% [at 51.3 µM, 100% = cAMP control response] (inactive) | – |
| Cc1nc2sccn2c(=O)c1CCN1CCC(=C(c2ccc(F)cc2)c2ccc(F)cc2)CC1 | -0.0494% (inactive) | – |
| CCOC(=O)C1=C(C)NC(C)=C(C(=O)OC)C1c1cccc(Cl)c1Cl (stereo not drawn) | – | inactive |
| COC(=O)C1=C(C)NC(C)=C(C(=O)OCCN(C)Cc2ccccc2)C1c1cccc([N+](=O)[O-])c1 (stereo not drawn) | -2.23% (inactive) | – |
| CCOC(=O)C1=C(C)NC(C)=C(C(=O)OC)C1c1cccc([N+](=O)[O-])c1 (stereo not drawn) | 14.8% (inactive) | – |
| CCn1ccnc1CC1COc2ccccc2O1 (stereo not drawn) | – | inactive |
| CC(=O)[C@]1(O)Cc2c(O)c3c(c(O)c2[C@@H](O[C@H]2C[C@H](N)[C@H](O)[C@H](C)O2)C1)C(=O)c1ccccc1C3=O | – | 63 µM (active) and 70.6 µM (active) |
| OCCN1CCN(CC/C=C2/c3ccccc3Sc3ccc(C(F)(F)F)cc32)CC1 | 4.05% (inactive) | – |
| COCCOC(=O)C1=C(C)NC(C)=C(C(=O)OC(C)C)C1c1cccc([N+](=O)[O-])c1 (stereo not drawn) | 6.74% (inactive) | – |

What follows are compounds tested against Rap guanine nucleotide exchange factor 4 (Homo sapiens) (UniProt Q8WZA2) (assay: Confirmatory qHTS for agonist of cAMP-regulated guanine nucleotide exchange factor 4 (EPAC2) (AID 1645884;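 further: nucleotide exchange releases bodipy-GDP from Rap1 and this lowers its fluorescence; on the % scale 0 is the no-effect control and ±100 the full control effect; nearly all actives have a fitted effect of over 65% in size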)). Conditions: EPAC2 GEF activity, Rap1B-BODIPY-GDP fluorescence; series mostly up to 154 µM; activation: at the top concentration.
Rap guanine nucleotide exchange factor 4 (Homo sapiens), sequence (Q8WZA2 whole entry, looked up): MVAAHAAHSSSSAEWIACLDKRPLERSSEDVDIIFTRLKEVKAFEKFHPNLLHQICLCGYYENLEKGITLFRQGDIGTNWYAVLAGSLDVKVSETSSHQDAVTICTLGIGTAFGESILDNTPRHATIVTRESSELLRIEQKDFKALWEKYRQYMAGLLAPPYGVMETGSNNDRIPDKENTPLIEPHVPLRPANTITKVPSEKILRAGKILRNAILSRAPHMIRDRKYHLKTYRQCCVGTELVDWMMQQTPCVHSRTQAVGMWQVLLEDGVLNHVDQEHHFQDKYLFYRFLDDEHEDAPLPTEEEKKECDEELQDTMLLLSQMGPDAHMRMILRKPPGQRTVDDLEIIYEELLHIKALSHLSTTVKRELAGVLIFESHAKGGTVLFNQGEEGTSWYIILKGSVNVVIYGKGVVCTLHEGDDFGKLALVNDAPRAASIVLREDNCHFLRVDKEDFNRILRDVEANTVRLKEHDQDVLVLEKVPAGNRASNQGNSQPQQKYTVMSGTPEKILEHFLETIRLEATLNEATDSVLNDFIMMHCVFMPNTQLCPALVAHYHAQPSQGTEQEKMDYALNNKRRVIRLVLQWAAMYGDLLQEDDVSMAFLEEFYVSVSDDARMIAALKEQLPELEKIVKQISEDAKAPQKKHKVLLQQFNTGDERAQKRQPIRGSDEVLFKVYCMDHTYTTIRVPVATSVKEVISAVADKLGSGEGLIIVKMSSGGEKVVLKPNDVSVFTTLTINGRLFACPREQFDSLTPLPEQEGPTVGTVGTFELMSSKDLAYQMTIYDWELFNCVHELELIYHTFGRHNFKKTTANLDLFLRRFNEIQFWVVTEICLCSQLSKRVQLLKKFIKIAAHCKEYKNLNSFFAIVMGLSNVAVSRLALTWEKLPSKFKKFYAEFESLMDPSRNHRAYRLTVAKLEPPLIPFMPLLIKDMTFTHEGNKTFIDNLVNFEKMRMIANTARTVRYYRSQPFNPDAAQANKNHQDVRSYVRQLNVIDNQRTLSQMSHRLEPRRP

| Compound | activation | Potency |
| --- | --- | --- |
| Cc1cccc(C)c1NC(=O)C(C)N (stereo not drawn) | 2.14% (inactive) | – |
| CCCCOCCOCCOCc1cc2c(cc1CCC)OCO2 | -5.22% [at 271 µM, percent relative to cAMP agonist control] (inactive) | – |
| COc1cc(Cc2cnc(N)nc2N)cc(OC)c1OC | 8.49% (inactive) | – |
| O=C1NCN(c2ccccc2)C12CCN(CCCC(c1ccc(F)cc1)c1ccc(F)cc1)CC2 | 3.6% [at 51.3 µM, percent relative to cAMP agonist control] (inactive) | – |
| Cc1nc2sccn2c(=O)c1CCN1CCC(=C(c2ccc(F)cc2)c2ccc(F)cc2)CC1 | 2.91% (inactive) | – |
| CCOC(=O)C1=C(C)NC(C)=C(C(=O)OC)C1c1cccc(Cl)c1Cl (stereo not drawn) | – | inactive |
| COC(=O)C1=C(C)NC(C)=C(C(=O)OCCN(C)Cc2ccccc2)C1c1cccc([N+](=O)[O-])c1 (stereo not drawn) | 9.63% (inactive) | – |
| CCn1ccnc1CC1COc2ccccc2O1 (stereo not drawn) | – | inactive |
| OCCN1CCN(CC/C=C2/c3ccccc3Sc3ccc(C(F)(F)F)cc32)CC1 | 2.94% (inactive) | – |

What follows are compounds tested against Rap guanine nucleotide exchange factor 4 (Homo sapiens) (UniProt Q8WZA2) (assay: Confirmatory qHTS for antagonist of cAMP-regulated guanine nucleotide exchange factor 4 (EPAC2) (AID 1645885; further: nearly all actives have a fitted effect of over 25% in size; further: potency means the concentration at half of the fitted maximal effect; on activity change, negative = inhibition: on the % scale 0 is the no-effect control and ±100 the full control effect)). Conditions: EPAC2 Rap1B-BODIPY-GDP exchange fluorescence, biochemical; series mostly up to 114 µM; activity change, negative = inhibition: at the top concentration.

| Compound | activity change, negative = inhibition | Potency |
| --- | --- | --- |
| Cc1cccc(C)c1NC(=O)C(C)N (stereo not drawn) | -7.04% (inactive) | – |
| COc1cc2c(cc1OC)-c1cc(=Nc3c(C)cc(C)cc3C)n(C)c(=O)n1CC2 | – | 44.1 µM (active) |
| COc1cc(Cc2cnc(N)nc2N)cc(OC)c1OC | -8.61% (inactive) | – |
| Cc1nc2sccn2c(=O)c1CCN1CCC(=C(c2ccc(F)cc2)c2ccc(F)cc2)CC1 | – | 44.1 µM (active) |
| CCOC(=O)C1=C(C)NC(C)=C(C(=O)OC)C1c1cccc(Cl)c1Cl (stereo not drawn) | – | 49.4 µM (active) and 47.8 µM (active) |
| CCn1ccnc1CC1COc2ccccc2O1 (stereo not drawn) | – | 11.1 µM (active) |
| CC(=O)[C@]1(O)Cc2c(O)c3c(c(O)c2[C@@H](O[C@H]2C[C@H](N)[C@H](O)[C@H](C)O2)C1)C(=O)c1ccccc1C3=O | – | inactive |
| OCCN1CCN(CC/C=C2/c3ccccc3Sc3ccc(C(F)(F)F)cc32)CC1 | 15.4% (inactive) | – |
| COCCOC(=O)C1=C(C)NC(C)=C(C(=O)OC(C)C)C1c1cccc([N+](=O)[O-])c1 (stereo not drawn) | – | 49.4 µM (active) |

The compounds below were run against Rap guanine nucleotide exchange factor 3 (Homo sapiens) (UniProt O95398) (assay: Counterscreen qHTS for agonist of cAMP-regulated guanine nucleotide exchange factor 3 (EPAC1) (AID 1645889; further: % of control where 0% means no effect; nearly all actives have a fitted effect of over 40% in size)). Conditions: EPAC1 Rap1B-BODIPY-GDP exchange, fluorescence; series mostly up to 154 µM; activation: at the top concentration.
In short: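 Measured: fluorescence of BODIPY-GDP bound to Rap1B, which falls as exchange proceeds. Conditions include 50 uM competing GDP, 5 and 30 min reads, and a later cAMP challenge for antagonist detection.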

| Compound | activation |
| --- | --- |
| COc1cc(Cc2cnc(N)nc2N)cc(OC)c1OC | 9.66% (inactive) |
| CCOC(=O)C1=C(C)NC(C)=C(C(=O)OC)C1c1cccc(Cl)c1Cl (stereo not drawn) | -10.9% (inactive) |
| OCCN1CCN(CC/C=C2/c3ccccc3Sc3ccc(C(F)(F)F)cc32)CC1 | 24.9% (inactive) |

The compounds below were run against Catechol O-methyltransferase (Homo sapiens) (UniProt P21964) (assay: Confirmatory Screen for Target Class Profiling of Small Molecule Inhibitors of Methyltransferases (AID 1745852)). Conditions: MTase-Glo luminescence, SAH detection, recombinant enzyme; measured here: COMT max response; stronger effect = lower value.
Catechol O-methyltransferase (Homo sapiens), sequence (P21964 whole entry, looked up): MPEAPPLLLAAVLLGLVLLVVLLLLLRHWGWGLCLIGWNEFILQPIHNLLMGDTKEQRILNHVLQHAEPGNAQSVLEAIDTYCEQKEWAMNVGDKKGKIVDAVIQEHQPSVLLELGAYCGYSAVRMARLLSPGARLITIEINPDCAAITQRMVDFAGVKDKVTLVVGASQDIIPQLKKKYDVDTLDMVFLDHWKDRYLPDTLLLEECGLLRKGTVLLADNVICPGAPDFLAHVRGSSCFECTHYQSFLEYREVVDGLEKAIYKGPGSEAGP

| Compound | activity [%] |
| --- | --- |
| CCc1cccc(N(C)C(N)=Nc2cccc3ccccc23)c1 | -0.0494 |
| CCc1c(C)[nH]c2c1C(=O)C(CN1CCOCC1)CC2 (stereo not drawn) | 6.21 |
| CCCN1C[C@H](CSC)C[C@@H]2c3cccc4[nH]cc(c34)C[C@H]21 | -0.209 |
| NC(N)=N/N=C/c1c(Cl)cccc1Cl | -0.724 |
| COC(=O)[C@@H](N)Cc1ccc(O)c(O)c1 | 134 |
| CCC(=O)c1ccc2c(c1)N(CCCN(C)C)c1ccccc1S2 | 6.41 |
| NC1=NCC2c3ccccc3Cc3ccccc3N12 (stereo not drawn) | -1.67 |
| COc1cc(C(=O)OCCCN2CCCN(CCCOC(=O)c3cc(OC)c(OC)c(OC)c3)CC2)cc(OC)c1OC | -6.42 |
| CN(C)[C@@H]1C(=O)C(C(N)=O)=C(O)[C@@]2(O)C(=O)C3=C(O)c4c(O)ccc(Cl)c4[C@@H](O)[C@H]3C[C@@H]12 | -43.5 |
| CCCN(CCC)CCc1cccc2c1CC(=O)N2 | 9.88 |
| CC1=C(C)C(=O)C(CCCCC#CCCCC#CCO)=C(C)C1=O | 4.09 |
| CN(C)CC[C@@H](c1ccc(Br)cc1)c1ccccn1 | -5.16 |

From PubChem BioAssay (NCATS)
